# How the values were obtained:
# Settings in all cases: concentration: 1 μM, replicates: in singlicate; n = 1
# [1] = test system: PIP5K1A
# [2] = test system: PIP5K1C
# [3] = test system: PIP5K2B
# [4] = test system: T1, PIP5K2C
# T1 construct: gene PIP4K2C
# [5] = test system: T2, PKAC-alpha
# T2 construct: gene PRKACA
# [6] = test system: T3, PKAC-beta
# T3 construct: gene PRKACB
# [7] = test system: PKMYT1
# [8] = test system: PKN1
# [9] = test system: PKN2
# [10] = test system: PLK1
# [11] = test system: PLK2
# [12] = test system: PLK3
# [13] = test system: PLK4
# [14] = test system: PRKCD
# [15] = test system: PRKCE
# [16] = test system: PRKCH
# [17] = test system: PRKCI
# [18] = test system: PRKCQ
# [19] = test system: PRKD1
# [20] = test system: PRKD2
# 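Note: KINOMEscan kinase panel screen.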
SMILES,%Inh [1],%Inh [2],%Inh [3],%Inh [4],%Inh [5],%Inh [6],%Inh [7],%Inh [8],%Inh [9],%Inh [10],%Inh [11],%Inh [12],%Inh [13],%Inh [14],%Inh [15],%Inh [16],%Inh [17],%Inh [18],%Inh [19],%Inh [20]
COc1ccc(Nc2nccc(NCCNC(=O)c3cc4ccccc4s3)n2)cc1 [GSK1379896],0%,48%,22%,24%,0%,0%,0%,0%,0%,7%,0%,0%,0%,0%,2%,0%,25%,9%,0%,0%
Cc1ccc(F)c(C(=O)Nc2cccc(-c3nn4ccccc4c3-c3ccnc(Nc4cccc(F)c4)n3)c2)c1F [GSK361061],0%,6%,15%,0%,13%,29%,17%,0%,17%,19%,3%,9%,10%,25%,2%,25%,0%,27%,14%,12%
CC(C)(C)c1ccc2nccc(Nc3cccc(O)c3)c2c1 [GW856795],29%,40%,8%,7%,90.5%,0%,0%,0%,0%,0%,0%,0%,7%,0%,22%,0%,0%,0%,9%,6%
Nc1ncc(-c2ccc3nccc(-c4ccncc4)c3c2)cc1S(=O)(=O)N1CCOCC1 [GSK1627798],0%,0%,5%,30%,0%,0%,11%,12%,0%,0%,0%,0%,0%,0%,9%,18%,9%,0%,0%,3%
COc1cc(Nc2nccc(N3CCC(NC(=O)Nc4cccc(C(C)=O)c4)C3)n2)cc(OC)c1OC (stereo not drawn) [GSK1379753],0%,46%,5%,86%,0%,0%,0%,0%,0%,0%,0%,0%,54%,5%,0%,0%,25%,0%,0%,0%
COc1cccc(C(=O)Nc2cccc(Oc3ccc4nc(NC(=O)C5CC5)cn4n3)c2)c1,0%,10%,0%,28%,6%,47%,0%,0%,4%,0%,0%,14%,5%,25%,0%,0%,40%,0%,0%,44%
Cn1cc(-c2ccc3c(c2)CCN3C(=O)Cc2cccc(Cl)c2)c2c(N)ncnc21 [GSK2606590],0%,22%,10%,1%,7%,5%,9%,0%,0%,7%,0%,0%,6%,15%,0%,27%,0%,10%,0%,0%
COc1cccc(C2=C(Nc3ccc(Cl)c(C(=O)O)c3)C(=O)NC2=O)c1 [SB-390769],19%,60%,0%,28%,0%,6%,4%,0%,0%,0%,100%,100%,1%,0%,32%,25%,21%,0%,0%,6%
Cc1cccc(Nc2nc(N[C@H]3CCNC3)ncc2C(N)=O)c1.Cl [GSK2197149],47%,76%,65%,0%,19%,0%,0%,3%,14%,0%,1%,0%,0%,58%,86%,41%,0%,41%,49%,55%

# — PMC5540273 (PLoS ONE, 2017)
